Experiment [1] is described as follows: inhibitors of TNFa-induced NFkB p65 translocation, primary screen, imaging, HUVEC, MLSMR starter and 10KST1 sets (AID 438;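 active means inhibition above 20% together with a positive visual image hit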;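 further: compound added about 3h40 before a 20 min TNFalpha stimulation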;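 on inhibition: signal is the nuclear over cytoplasmic p65 intensity ratio per well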). To be noted: HUVEC TNFa-induced p65 nuclear translocation; cell count: measured here: nuclei count (cytotoxicity indicator), at 2.08 µM; inhibition: at 2 µM, stronger effect = higher value, 0% TNFa-plus-vehicle, 100% no-TNFa wells.
Experiment [2] can be described thus: reduction of polyQ htt aggregates in cells – imaging, exon1htt(103Q)mCFP cells, high-content imaging, primary screen (AID 483;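 active means visual image review flags a hit and inhibition of aggregation exceeds 20%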;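 further: compound exposure lasted 3 days before fixation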;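 on nuclei count: percent of the per-plate median nuclei count of sample wells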). To be noted: exon1htt(103Q)mCFP cell line, aggregate imaging, at 2 µM; inhibition of aggregation: stronger effect = higher value; nuclei count: measured here: cell count, toxicity.
Experiment [3] in a line: endothelial E-selectin expression blockers – imaging, HUVEC, immunofluorescence, MLSMR starter and 10KST1 sets, primary screen (AID 487;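 active means visually confirmed hit in the image check and inhibition above 20%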;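 on inhibition: signal is fraction of cell area covered by stained E-selectin grains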;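 on nuclei count: 100% = median nuclei count of all wells on the same plate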). The following applies: HUVEC TNFalpha-induced E-selectin immunofluorescence imaging, at 2 µM; inhibition: stronger effect = higher value; nuclei count: measured here: cell number, toxicity.
For experiment [4], the target named is Voltage-gated potassium channel subunit beta-2 (Rattus norvegicus) (UniProt P62483). Put plainly: inhibitors of rat Kvbeta2 reductase activity – biochemical, NADPH fluorescence, primary screen (AID 622;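 active means fluorescence slope higher than the sample average by over 3 SD, cut at about -0.22 in these data, passing the limit was not always enough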;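 further: slope of raw intensity against log time taken from 70 to 1610 s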). The following applies: recombinant KvBeta, 4-cyanobenzaldehyde reduction, at 10 µM, stronger effect = higher value.
Sequence of Voltage-gated potassium channel subunit beta-2 (Rattus norvegicus) (P62483 whole entry, looked up): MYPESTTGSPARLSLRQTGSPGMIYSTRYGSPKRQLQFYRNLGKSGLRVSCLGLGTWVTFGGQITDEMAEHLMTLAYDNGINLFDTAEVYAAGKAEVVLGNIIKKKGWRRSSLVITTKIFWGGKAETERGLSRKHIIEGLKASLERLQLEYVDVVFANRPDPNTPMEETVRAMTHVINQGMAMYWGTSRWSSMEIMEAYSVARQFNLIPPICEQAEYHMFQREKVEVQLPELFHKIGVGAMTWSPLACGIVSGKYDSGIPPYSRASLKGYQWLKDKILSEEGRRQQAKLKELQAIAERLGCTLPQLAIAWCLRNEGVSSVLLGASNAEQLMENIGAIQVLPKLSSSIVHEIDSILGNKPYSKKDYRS
The target is the same in experiment [5]. Put plainly: enhancers of rat Kvbeta2 NADPH turnover – biochemical, NADPH fluorescence, primary screen (AID 623;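 active means NADPH fluorescence slope more negative than the mean of all samples by about 3 SD, 99.7% confidence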;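 further: fluorescence intensity change per second fitted from 20 to 320 s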). The following applies: Recombinant KvBeta, NADPH fluorescence decrease slope, 10 min; at 10 µM; stronger effect = lower value.
Experiment [6] deals with Alpha-2C adrenergic receptor (Homo sapiens) (UniProt P18825). Description: compounds altering alpha2C-coupled GIRK flux – cell-based, HEK293 alpha2C/GIRK1/2, thallium flux, primary screen (AID 624;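 active means fluorescence slope after compound addition differing from the mean of all screened samples at 99.7% confidence, in either direction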;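 further: slope of fluorescence ratio to pre-addition baseline per second over 15 to 24 s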). To be noted: thallium flux BTC fluorescence, at 10 µM, actives lie on both sides.
Sequence of Alpha-2C adrenergic receptor (Homo sapiens) (P18825 whole entry, looked up): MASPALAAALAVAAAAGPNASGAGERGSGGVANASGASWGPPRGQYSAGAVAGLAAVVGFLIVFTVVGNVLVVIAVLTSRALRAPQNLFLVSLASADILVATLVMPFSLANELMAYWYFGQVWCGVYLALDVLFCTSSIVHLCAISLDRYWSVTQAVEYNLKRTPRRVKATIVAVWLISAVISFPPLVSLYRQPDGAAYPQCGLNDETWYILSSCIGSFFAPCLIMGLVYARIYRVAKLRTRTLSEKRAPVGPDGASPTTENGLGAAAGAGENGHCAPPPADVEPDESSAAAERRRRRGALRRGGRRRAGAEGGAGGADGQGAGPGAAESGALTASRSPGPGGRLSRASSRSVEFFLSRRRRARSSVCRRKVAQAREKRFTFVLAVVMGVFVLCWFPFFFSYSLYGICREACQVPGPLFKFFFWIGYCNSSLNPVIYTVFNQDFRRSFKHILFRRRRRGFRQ
Experiment [7] is described as follows: blockers of RIG-like receptor reporter activation – cell-based, Sendai virus stimulus, luciferase, 10K MLSCN set, TLR/RLR signaling modifier project, primary screen (AID 602276).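 Further: firefly luciferase from ISG56 promoter only with Renilla not read in this screen; 0% = Sendai virus plus DMSO and 100% = medium plus DMSO without virus.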 The following applies: HEK293 RL24 IRF3 luciferase reporter, at 10 µM, stronger effect = higher value.
Experiment [8] in a line: TLR3 IRF3 reporter activation blockers – cell-based, poly I:C stimulus, luciferase, 10K MLSCN set, primary screen (AID 602277;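 active means inhibition of the reporter signal at or above 50%; inactive means inhibition below 50%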). To be noted: HEK293-TLR3 RL24 IRF3 luciferase reporter, at 10 µM, stronger effect = higher value.

Calls of active or inactive are those of the source.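 How the source made its calls, unless noted: active means inhibition at or above 50% at 10 µM; inactive means inhibition below 50%.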

Turning to `O=C(CSc1nc(-c2ccccc2)cs1)NC(=O)NCc1ccco1`, the cell count in experiment [1] was 355. The inhibition in experiment [1] is -1.1% (inactive); in experiment [3], -105% (inactive); in experiment [7], 18.5% (inactive); in experiment [8], 3.13% (inactive). Besides, the inhibition of aggregation in experiment [2] is 1% (inactive). The nuclei count in experiment [2] was determined as 75.7%; in experiment [3] it was 125%. The fluorescence slope in experiment [4] is -0.429 (inactive). Besides, the NADPH fluorescence slope in experiment [5] is 3.1e-06 (inactive). For the same compound, in experiment [6], the slope was 0.00572 (inactive).
As to `O=C(NCC(=O)N1CCC(N2CCCCC2)CC1)C1CCCCC1`, the cell count in experiment [1] came out at 505. Also, the inhibition in experiment [1] was -12% (inactive); in experiment [3], 10.2% (inactive); in experiment [7], -3.39% (inactive); in experiment [8] it was 1.58% (inactive). For the same compound, in experiment [2], the inhibition of aggregation is 19.9% (inactive). Moreover, the nuclei count worked out at 91.8% in experiment [2] and 91% in experiment [3]. Moreover, in experiment [4], the fluorescence slope was -0.481 (inactive). Further, in experiment [5], the NADPH fluorescence slope is -0.000128 (inactive). Further, the slope in experiment [6] is 0.00598 (inactive).
`O=C(Nc1ccc2c(c1)OCO2)c1ccc(CN2CCOCC2)cc1`: the cell count in experiment [1] came out at 361. Also, the inhibition in experiment [1] was -5.1% (inactive); in experiment [3], -117% (inactive); in experiment [7], -25.7% (inactive); in experiment [8], -76.1% (inactive). Further, the inhibition of aggregation in experiment [2] is -32% (inactive). In addition, the nuclei count amounted to 110% in experiment [2] and 122% in experiment [3]. Also, the fluorescence slope in experiment [4] was -0.491 (inactive). Also, the NADPH fluorescence slope in experiment [5] was -3.3e-05 (inactive). In addition, the slope in experiment [6] is 0.00498 (inactive).
In the case of `N/C(=N/O)c1nc(N2CCCCC2)nc(N2CCCCC2)n1`, in experiment [1], the cell count turned out to be 640. The inhibition in experiment [1] was -16.2% (inactive); in experiment [3], -50.5% (inactive); in experiment [7], 8.03% (inactive); in experiment [8] it was 24.6% (inactive). The inhibition of aggregation in experiment [2] was -135% (inactive). Moreover, the nuclei count in experiment [2] worked out at 53.7%; in experiment [3], 81.9%. Besides, in experiment [4], the fluorescence slope is -0.498 (inactive). Moreover, the NADPH fluorescence slope in experiment [5] is 8.9e-06 (inactive). The slope in experiment [6] was 0.00632 (inactive).
As to `CSC1=C(C#N)C(c2ccc(Cl)cc2)C2=C(CC(C)(C)CC2=O)N1` (stereo not given), the cell count in experiment [1] was determined as 391. Further, the inhibition in experiment [1] is -3.3% (inactive); in experiment [3], -5.3% (inactive); in experiment [7] it was 1.71% (inactive); in experiment [8], 24.5% (inactive). In addition, the inhibition of aggregation in experiment [2] is 29.1% (inactive). For the same compound, the nuclei count in experiment [2] was found to be 81.5%; in experiment [3] it was 108%. Further, the fluorescence slope in experiment [4] is -0.416 (inactive). Besides, the NADPH fluorescence slope in experiment [5] was 5.8e-06 (inactive). Besides, the slope in experiment [6] was 0.00657 (inactive).
Regarding `Cc1cc(C(F)(F)F)nc(SCC(=O)NC2=NC(=O)C(C)S2)n1` (stereo not given), in experiment [1], the cell count worked out at 370. For the same compound, the inhibition in experiment [1] is 6.1% (inactive); in experiment [3] it was 19.6% (inactive); in experiment [7], -20.9% (inactive); in experiment [8], -16.9% (inactive). Further, the inhibition of aggregation in experiment [2] was 4.5% (inactive). Besides, the nuclei count turned out to be 109% in experiment [2] and 99% in experiment [3]. The fluorescence slope in experiment [4] is -0.457 (inactive). In addition, the NADPH fluorescence slope in experiment [5] is -1.9e-05 (inactive). Besides, the slope in experiment [6] was 0.00515 (inactive).
For the compound `COc1ccc(NC(=O)CN(c2ccc(C(C)C)cc2)S(=O)(=O)c2c(C)noc2C)cc1OC`, in experiment [1], the cell count amounted to 787. The inhibition is 3.4% (inactive) in experiment [1], -24.6% (inactive) in experiment [3], 18.3% (inactive) in experiment [7] and 41.9% (inactive) in experiment [8]. Moreover, the inhibition of aggregation in experiment [2] is -119% (inactive). Also, the figures for the nuclei count in experiment [2] and in experiment [3] were 123% and 108%, respectively. Further, the fluorescence slope in experiment [4] is -0.617 (inactive). In addition, the NADPH fluorescence slope in experiment [5] was 2e-05 (inactive). Also, the slope in experiment [6] was 0.00605 (inactive).
As for `CCOC(=O)c1ccc(NC(=O)Cn2cc3c(n2)CCC(C)C3)cc1` (stereo not given), the cell count in experiment [1] is 711. For the same compound, the inhibition was -3.7% (inactive) in experiment [1], -6% (inactive) in experiment [3], 12.5% (inactive) in experiment [7] and 23.6% (inactive) in experiment [8]. Also, the inhibition of aggregation in experiment [2] was -28.2% (inactive). The nuclei count stood at 91.4% in experiment [2] and 101% in experiment [3]. Further, the fluorescence slope in experiment [4] is -0.485 (inactive). In experiment [5], the NADPH fluorescence slope is 2.3e-05 (inactive). In experiment [6], the slope is 0.00553 (inactive).
On to `O=C(Nc1ccncc1)C1CCCN(S(=O)(=O)c2cccc3cccnc23)C1` (stereo not given), for which the cell count in experiment [1] stood at 686. Moreover, the inhibition was 6.8% (inactive) in experiment [1], -46% (inactive) in experiment [3], 40.7% (inactive) in experiment [7] and 34.4% (inactive) in experiment [8]. In addition, the inhibition of aggregation in experiment [2] was -328% (inactive). Moreover, the nuclei count worked out at 4.8% in experiment [2] and 104% in experiment [3]. For the same compound, the fluorescence slope in experiment [4] is -0.548 (inactive). Also, the NADPH fluorescence slope in experiment [5] was -3.9e-05 (inactive). For the same compound, in experiment [6], the slope was 0.00584 (inactive).
As for `CCCCN(C)C(=O)c1ccc(CS(=O)(=O)c2ccccc2C)o1`, in experiment [1], the cell count came to 315. Besides, the inhibition in experiment [1] is -10.4% (inactive); in experiment [3], -44.3% (inactive); in experiment [7] it was 7.73% (inactive); in experiment [8], 13.7% (inactive). The inhibition of aggregation in experiment [2] was 10.5% (inactive). For the same compound, the nuclei count is 65.2% in experiment [2] and 111% in experiment [3]. In addition, the fluorescence slope in experiment [4] is -0.569 (inactive). In addition, in experiment [5], the NADPH fluorescence slope is -1.2e-05 (inactive). In experiment [6], the slope is 0.00658 (inactive).

The values above are taken from PubChem BioAssay.
